Records with an inconclusive call do not appear. Values without a mark were called inactive. The source made the active and inactive calls. Unless noted, calls follow the shape of the dose curve; as a rule, active = well fitted curve in the direction sought with a large enough effect; inconclusive = small, poorly fitted or top-dose-only effect, or another doubt; inactive = no such curve, though single readings can be large; an effect the other way counts as inactive or inconclusive.
Columns and labels:
[1] = P-glycoprotein substrates identified in KB-3-1 adenocarcinoma cell line, qHTS therapeutic library screen (AID 1346986);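 also: potency is read from the fitted curve at half-maximal effect; potency is for cytotoxicity meaning loss of cell viability; nearly all actives have a fitted effect of over 60% in size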
Summary of the method: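 Resistance attributable to P-gp was assessed by comparing AC50 in KB-8-5-11 with parental KB-3-1 and by tariquidar reversal. Cells were exposed 72 h and viability read by CellTiter-Glo.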

Furin (Homo sapiens) = Furin (Homo sapiens) (UniProt P09958); assay: Furin counterscreen qHTS for Zika virus inhibitors (AID 1347149); also: nearly all actives have a fitted effect of over 70% in size; also: potency is read from the fitted curve at half-maximal effect;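 as to activity change, negative = inhibition: purified recombinant full-length human furin enzyme at 5 nM; fluorescence gain from furin cutting a BOC-RVRR-AMC peptide substrate over 15 min; top concentration of the series differs between compounds; plate controls were no-inhibitor control for no effect and no-enzyme control for full effect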
Chain of Furin (Homo sapiens) (P09958 whole entry, looked up): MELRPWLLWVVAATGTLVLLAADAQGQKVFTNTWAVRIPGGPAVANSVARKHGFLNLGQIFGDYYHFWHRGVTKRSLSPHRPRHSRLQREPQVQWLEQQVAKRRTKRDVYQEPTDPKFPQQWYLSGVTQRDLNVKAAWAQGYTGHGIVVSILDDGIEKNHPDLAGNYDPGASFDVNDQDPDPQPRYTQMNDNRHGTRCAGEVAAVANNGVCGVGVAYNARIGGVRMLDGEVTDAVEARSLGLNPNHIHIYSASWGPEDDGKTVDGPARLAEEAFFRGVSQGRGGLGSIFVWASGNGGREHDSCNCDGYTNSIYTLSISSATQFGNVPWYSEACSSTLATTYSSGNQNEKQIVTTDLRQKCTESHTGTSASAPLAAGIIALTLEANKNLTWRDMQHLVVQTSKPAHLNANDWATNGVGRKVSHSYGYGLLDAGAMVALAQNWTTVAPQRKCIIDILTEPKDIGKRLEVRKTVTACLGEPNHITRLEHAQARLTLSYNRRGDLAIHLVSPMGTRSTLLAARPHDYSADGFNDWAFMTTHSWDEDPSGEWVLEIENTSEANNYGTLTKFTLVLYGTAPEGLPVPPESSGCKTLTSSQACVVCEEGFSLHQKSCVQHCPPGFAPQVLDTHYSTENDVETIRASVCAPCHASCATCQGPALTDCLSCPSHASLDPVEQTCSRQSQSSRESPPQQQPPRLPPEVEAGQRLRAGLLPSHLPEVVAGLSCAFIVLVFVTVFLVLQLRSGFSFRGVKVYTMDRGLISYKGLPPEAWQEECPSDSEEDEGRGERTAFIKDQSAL
Summary of the method: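 Fluorogenic cleavage of BOC-RVRR-AMC (2 microM final, Km ~15 µM) was monitored (ex 340, em 450 nm) at 37C after 15 min RT preincubation of 5 nM furin with compounds in HEPES pH 7.0 buffer with CaCl2 and Triton X-100. Percent inhibition was fitted to a 4-parameter Hill curve.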

[2] = tested on: Zika virus NS2B-NS3 protease (linked construct); assay: Confirmatory screen NINDS AMC qHTS for Zika virus inhibitors (AID 1347152); also: potency is read from the fitted curve at half-maximal effect; nearly all actives have a fitted effect of over 70% in size
Summary of the method: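 Concentration-response confirmation used the NINDS linked protease (NS2B hydrophilic domain joined to NS3 protease domain), 1 nM, with a 15-min compound preincubation. Substrate, Nle-KRR-AMC at 10 microM, was read by UV fluorescence before and after 15 min.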

[3] = tested on: Zika virus NS2B-NS3 protease (unlinked complex); assay: Confirmatory screen GU AMC qHTS for Zika virus inhibitors (AID 1347153);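 also: enzyme at 25 nM with substrate at 10 µM below its Km of 18.3 µM; potency is read from the fitted curve at half-maximal effect; nearly all actives have a fitted effect of over 70% in size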
Summary of the method: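 Noncovalent NS2B hydrophilic domain/NS3 protease complex (25 nM) in 10 mM Tris-HCl pH 8.0, 0.01% Tween 20 was preincubated 15 min at room temperature with compounds. Then 10 µM AMC substrate (Km 18.3 µM) was added; fluorescence was read over 15 min and fitted to a 4-parameter Hill equation.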

[4] = Confirmatory screen GU Rhodamine qHTS for Zika virus inhibitors qHTS (AID 1347157); also: potency is read from the fitted curve at half-maximal effect; nearly all actives have a fitted effect of over 70% in size
Summary of the method: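 Percent inhibition derives from the 15-min fluorescence change (ex 480, em 540 nm), normalized to no-enzyme and no-inhibitor wells. Reactions contained 25 nM NS2B-NS3 complex and 1.5 microM substrate in 10 mM Tris-HCl pH 8.0.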

[5] = tested on: Zika virus NS2B-NS3 protease (linked); assay: 384 well plate NINDS AMC confirmatory qHTS for Zika virus inhibitors (AID 1347163); also: nearly all actives have a fitted effect of over 50% in size; also: potency is read from the fitted curve at half-maximal effect;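 as to activity change, negative = inhibition: linked protease at 5 30 or 60 nM final depending on run; fluorescence of AMC released from Ac-VKTGKR-AMC peptide cleaved by the protease; top concentration of the series differs between compounds; 0% = no-inhibitor control and -100% = no-enzyme control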
Summary of the method: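 Linked NS2B-NS3 protease (final 5 nM, 30 nM or 60 nM) was preincubated with compounds (final up to 1 mM) for ~15 minutes. Ac-VKTGKR-AMC substrate (final 30 microM) then reacted for 25 minutes at room temperature in the dark. Fluorescence (ex 355/em 460 nm) was normalized to no-enzyme and no-inhibitor controls.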

[6] = tested on: Zika virus NS2B-NS3 protease (linked construct); assay: 384 well plate NINDS Rhodamine confirmatory qHTS for Zika virus inhibitors (AID 1347164); also: nearly all actives have a fitted effect of over 65% in size; also: potency is read from the fitted curve at half-maximal effect;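 as to activity change, negative = inhibition: top concentration of the series differs between compounds; plate controls were no-inhibitor control for no effect and no-enzyme control for full effect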
Summary of the method: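 Cleavage of Ac-LKRR-Rhodamine 110 (10 microM final) by linked protease (final 5, 30 or 60 nM) was followed as fluorescence at 485/538 nm after 25 min, room temperature, dark. Compounds preincubated ~15 min.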

[7] = Vero cells viability qHTS for Zika virus inhibitors (AID 1347167); also: potency is read from the fitted curve at half-maximal effect
Summary of the method: (§1)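 Counter-screen for cytotoxicity of hits from NS2B-NS3 protease qHTS. Overnight-attached cells (2.5 x 10^5 cells/mL, DMEM/4% FBS) were dosed in titration, incubated 24 to 48 hours, then assayed by CellTiter Glo.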

[8] = HepG2 cells viability qHTS for Zika virus inhibitors (AID 1347168); also: % is scaled to controls: 0 for no effect and ±100 for the full control effect
Summary of the method: as §1

[9] = ZIKV-mCherry secondary qHTS for Zika virus inhibitors (AID 1347158); also: potency is read from the fitted curve at half-maximal effect
Summary of the method: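 Vero cells (5,000/well) were given compound, then infected with ZIKV-mCherry at MOI 1 for 48–72 h at 37 °C. After PFA fixation and Hoechst staining, imaging gave percent mCherry-positive cells. The positivity threshold was RFU above 450, 3 SD over negative controls.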

[10] = target: Cytochrome P450 3A4 (Homo sapiens) (UniProt P08684); assay: Cytochrome P450 family 3 subfamily A member 4 (CYP3A4) small molecule antagonists: luciferase qHTS assay (AID 1645841; active = well fitted curve in the direction sought with a large enough effect in the repeat runs; an effect the other way counts as inactive or inconclusive; also: nearly all actives have a fitted effect of over 45% in size)
Chain of Cytochrome P450 3A4 (Homo sapiens) (P08684 whole entry, looked up): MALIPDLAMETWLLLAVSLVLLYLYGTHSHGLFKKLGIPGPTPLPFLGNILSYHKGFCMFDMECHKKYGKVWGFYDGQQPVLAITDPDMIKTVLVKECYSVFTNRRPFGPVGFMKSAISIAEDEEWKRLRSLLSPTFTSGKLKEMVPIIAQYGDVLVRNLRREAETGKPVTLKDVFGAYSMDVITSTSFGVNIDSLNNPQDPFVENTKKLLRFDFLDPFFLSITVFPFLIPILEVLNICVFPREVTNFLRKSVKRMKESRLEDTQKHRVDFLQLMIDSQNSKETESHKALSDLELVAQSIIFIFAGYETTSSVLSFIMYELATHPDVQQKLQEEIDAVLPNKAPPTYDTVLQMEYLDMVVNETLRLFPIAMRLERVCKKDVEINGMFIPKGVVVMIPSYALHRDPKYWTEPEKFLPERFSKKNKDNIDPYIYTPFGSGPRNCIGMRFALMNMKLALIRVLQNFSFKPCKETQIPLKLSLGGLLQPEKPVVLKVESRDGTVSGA
Summary of the method: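 P450-Glo CYP3A4 enzyme with proluciferin substrate was preincubated with DMSO-dissolved compounds for 10 min at room temperature. NADPH regeneration solution started a 1 h reaction. Detection reagent stopped it, and luminescence was read after 20 min.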

[11] = tested on: Zika virus NS2B-NS3 protease; assay: Primary screen GU AMC qHTS for Zika virus inhibitors (AID 1347154)
Summary of the method: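 Unlinked Zika NS2B hydrophilic domain/NS3 protease domain noncovalent complex (25 nM final) in 10 mM Tris-HCl pH 8.0, 0.01% Tween 20, with AMC peptide substrate. Fluorescence (ex 340, em 450 nm) change over 15 min, room temperature; percent inhibition fitted to 4-parameter Hill equation.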

[12] = Primary qHTS for small molecule stabilizers of the endoplasmic reticulum resident proteome: Secreted ER Calcium Modulated Protein (SERCaMP) assay (AID 1508630); also: % is scaled to controls: 0 for no effect and ±100 for the full control effect
Summary of the method: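 GLuc-SERCaMP-expressing SH-SY5Y cells, pretreated 16 h with compound, are challenged with thapsigargin to empty ER calcium stores; after 4 h, coelenterazine is added directly to the medium and luminescence is imaged.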

[13] = Counterscreen qHTS for small molecule stabilizers of the endoplasmic reticulum resident proteome: GLuc-NoTag assay (AID 1508627);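 also: SH-SY5Y cells given compound then 100 nM thapsigargin to empty ER calcium; 0% = thapsigargin alone and -100% = DMSO vehicle control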
Summary of the method: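 SH-SY5Y cells stably expressing constitutively secreted GLuc (no SERCaMP tag) were pre-incubated 5 h, treated with compound for 19 h, then 100 nM thapsigargin for 4 h at 37C; medium GLuc read by coelenterazine luminescence.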

[14] = Confirmatory qHTS for small molecule stabilizers of the endoplasmic reticulum resident proteome: Secreted ER Calcium Modulated Protein (SERCaMP) assay (AID 1508628); also: potency is read from the fitted curve at half-maximal effect; nearly all actives have a fitted effect of over 40% in size
Summary of the method: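 SH-SY5Y cells stably expressing GLuc-SERCaMP, treated 16 h with compound (primary 1.53, 7.67, 38.3 uM; confirmation 11 concentrations, up to 76.6 uM), then 100 nM thapsigargin for 4 h. Secreted Gaussia luciferase in medium read by coelenterazine luminescence.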

NIH3T3 = assay: qHTS assay to identify novel small-molecules to repurpose for Merkel cell carcinoma treatment (AID 1296009); settings: MCC and control cell lines, CellTiter-Glo viability, 72 h; series mostly up to 9.27 µM; also: nearly all actives have a fitted effect of over 60% in size; also: potency is read from the fitted curve at half-maximal effect
Summary of the method: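 qHTS format: cells treated with library compounds in DMSO across 8 (NPC) or 11 (MIPE) concentrations. Readout after 72 hr at 37 degree celsius was CellTiter-Glo luminescence.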

[15] = NCATS anti-infectives library activity on HEK293 viability as a counter-qHTS vs the C. elegans viability qHTS (AID 1745854);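 also: HEK293 cells exposed to compounds for 24 hr before the viability read; % is scaled to controls: 0 for no effect and ±100 for the full control effect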
Summary of the method: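 HEK293 cells (1,500/well) exposed 24 hr at 37C to 1:5 titrations, up to 41.7 uM final; counter-screen to a C. elegans viability qHTS. Viability by CellTiter-Glo luminescence after 10 min at room temperature; digitonin as control.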

[16] = qHTS Assay for Identifying Gametocytocidal Compounds (AID 743244); also: potency is read from the fitted curve at half-maximal effect;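 as to max response: % is scaled to controls: 0 for no effect and ±100 for the full control effect; actives lower the fluorescent signal which means gametocytes are killed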; settings: P. falciparum 3D7 stage III-V gametocytes, alamarBlue, 72 h; max response: stronger effect = lower value
Summary of the method: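 Stage III–V gametocytes of P. falciparum 3D7 were seeded at 20,000 cells/well onto pre-dispensed compounds. After 72 h, 37 °C, 5% CO2, alamarBlue was added for another 24 h.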

astro = assay: Drug repurposing screens with cells derived from glioblastoma tumor samples (AID 1345199); settings: viability, ATP luminescence, 48 h; series mostly up to 45.9 µM; also: % is scaled to controls: 0 for no effect and ±100 for the full control effect; nearly all actives have a fitted effect of over 40% in size
Summary of the method: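 Four patient lines of CD133+ GBM neurospheres were screened at several concentrations; hits were retested in those lines plus three slower-growing GBM lines, using 48-hour treatment and ATP-based viability.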

[17] = qHTS profiling for inhibitors of Plasmodium falciparum proliferation (AID 504749); also: potency is read from the fitted curve at half-maximal effect; nearly all actives have a fitted effect of over 60% in size; settings: P. falciparum in erythrocytes, SYBR Green DNA, 72 h
Summary of the method: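 Parasite proliferation within erythrocytes, 72 h exposure. Endpoint: SYBR Green I fluorescence after overnight lysis at room temperature. Controls: 0.29 uM artemisinin, DMSO.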

## C[C@@H]1COCCN1c1cc(C2(S(C)(=N)=O)CC2)nc(-c2ccnc3[nH]ccc23)n1 (some centres undefined)
[1]
  Potency: 6.51 µM (active)

## CC1CCN(C(c2ccc(F)cc2)c2ccc(C(C)C(=O)O)cc2-c2ccc(C(F)(F)F)cc2)CC1 (centres undefined)
Furin (Homo sapiens)
  Potency: inactive
[2]
  Potency: 13.9 µM (active)
[3]
  Potency: 15.6 µM (active)
[4]
  Potency: 3.93 µM (active)
[5]
  Potency: 0.891 µM (active)
[6]
  Potency: 2.51 µM (active)
[7]
  Potency: 18.6 µM (active)
[8]
  Potency: inactive

## O=C(NCc1ccc(Oc2ccccc2)cc1)c1nc(-c2cc(Br)c(O)c(Br)c2)no1
[2]
  Potency: 13.9 µM (active)
[4]
  Potency: 1.75 µM (active)
[9]
  Potency: 7.08 µM (active)
[5]
  Potency: 2.51 µM (active)
[6]
  Potency: 1.58 µM (active)
[8]
  Potency: inactive

## Cc1ccc(C(=O)N2CCN(c3ccc([N+](=O)[O-])cc3)CC2)cc1Cl
[10]
  outcome: inactive

## CC1CCC2C(=CCC(O)C2(C)C)C1(C)Cc1c(O)cc(CO)c(C=O)c1O (centres undefined)
[4]
  Potency: 24.3 µM (active)

## C=CC(=O)Nc1cc(Nc2nccc(-c3cn(C)c4ccccc34)n2)c(OC)cc1N(C)CCN(C)C
[1]
  Potency: 10.3 µM (active)

## O=C(NC(NC(=S)Nc1ccc(F)c([N+](=O)[O-])c1)C(Cl)(Cl)Cl)C(c1ccccc1)c1ccccc1 (centres undefined)
[11]
  Potency: inactive
[12]
  Potency: inactive

## Oc1ccc(Nc2nc(-c3ccc(Cl)cc3)cs2)cc1
[11]
  Potency: inactive
[13]
  Potency: inactive
[14]
  Potency: 2 µM (active)

## COc1cc(N2CCN(C(C)=O)CC2)ccc1Nc1ncc(Cl)c(Nc2ccc(N3CCN(C(C)=O)CC3)cc2OC)n1
[1]
  Potency: 14.6 µM (active)

## C=C1[C@@H](C2=CC(=O)OC2)CC[C@@]2(O)[C@@H]1CC1[C@H]2CC[C@@H]2C[C@@H](O[C@H]3O[C@@H](C)[C@@H](O[C@@H]4O[C@H](CO[C@@H]5O[C@H](CO)[C@@H](O)[C@H](O)[C@H]5O)[C@@H](O)[C@H](O)[C@H]4O)[C@H](OC)[C@H]3O)CC[C@]12C (some centres undefined)
NIH3T3
  Potency: inactive

## CCOC(=O)c1cccc(CNc2ccc(N(C)C(=O)Nc3ccccc3)cc2)c1
[15]
  outcome: inactive

## Nc1nc(NCC2CCC(CNS(=O)(=O)c3cccc4ccccc34)CC2)nc2ccccc12 (centres undefined)
[11]
  Potency: inactive
[12]
  Potency: inactive

## N#C[C@@H]1C[C@@H]2C[C@@H]2N1C(=O)[C@@H](N)C12CC3CC(CC(O)(C3)C1)C2
[16]
  max response: -8.8%
[15]
  outcome: inactive

## Nc1ccc(N)c([N+](=O)[O-])c1
[16]
  Potency: 39.8 µM (active)
astro
  Potency: inactive

## CCNC(=O)[C@@H]1CCCN1C(=O)[C@H](CCCN=C(N)N)NC(=O)[C@H](CC(C)C)NC(=O)[C@@H](CC(C)C)NC(=O)[C@H](Cc1ccc(O)cc1)NC(=O)[C@H](CO)NC(=O)[C@H](Cc1c[nH]c2ccccc12)NC(=O)[C@H](Cc1cnc[nH]1)NC(=O)[C@@H]1CCC(=O)N1
[16]
  max response: 2.85%
astro
  Potency: inactive

## CN(CC(=O)N(Cc1ccc(C2CCCCC2)cc1)c1ccc(C(=O)O)cc1)S(=O)(=O)c1c(F)c(F)c(F)c(F)c1F
[2]
  Potency: 19.7 µM (active)
[3]
  Potency: 22.1 µM (active)
[4]
  Potency: 3.5 µM (active)
[5]
  Potency: 50.1 µM (active)
[6]
  activity change, negative = inhibition: -179% [at 100 µM]

## O=C(CC1NCCC[C@H]1O)Cn1cnc2cc(Br)c(Cl)cc2c1=O (some centres undefined)
[17]; parasite line A
  Potency: 2 µM (active)
[17]; parasite line B
  Potency: 3.55 µM (active)

## COCCNCc1ccc(-c2cc3nccc(Oc4ccc(NC(=S)NC(=O)Cc5ccc(F)cc5)cc4F)c3s2)nc1
[1]
  Potency: 23.1 µM (active)

## CS(=O)(=O)c1ccc(-c2cn3ccccc3n2)cc1
Furin (Homo sapiens)
  Potency: 5.39 µM (active)
[2]
  Potency: 21.5 µM (active)
[3]
  Potency: 24.1 µM (active)
[7]
  Potency: inactive
[12]
  Potency: inactive

## O=C(c1ccc(F)c(F)c1Nc1ccc(I)cc1F)N1CC(O)([C@@H]2CCCCN2)C1
NIH3T3
  Potency: 9.2 µM (active)

## CC[C@H](C)[C@H]1O[C@]2(CC[C@@H]1C)C[C@@H]1C[C@@H](C/C=C(\C)[C@@H](O[C@H]3C[C@H](OC)[C@@H](O[C@H]4C[C@H](OC)[C@@H](O)[C@H](C)O4)[C@H](C)O3)[C@@H](C)/C=C/C=C3\CO[C@@H]4[C@H](O)C(C)=C[C@@H](C(=O)O1)[C@]34O)O2
Furin (Homo sapiens)
  Potency: inactive
[5]
  Potency: inactive
[6]
  Potency: inactive
[7]
  Potency: inactive
[8]
  Potency: inactive

## CN(C)CC(=O)Nc1ccc2[nH]c(=O)c3ccccc3c2c1
[15]
  outcome: inactive
